# Results from the supplement of paper PMC9262897, “Low-cost anti-mycobacterial drug discovery using engineered E. coli” (Nature Communications, 2022).
# Structures can show the parent of a compound that is named as a salt. ± gives the standard deviation of the averaged measurements.
# How the values were obtained:
# Assay in all cases: growth (OD600 after 10 h); higher = more growth (less inhibition)
# [1] = tested on: E. coli TESEC Alr+ wild-type control; conditions: compound 0.1 mM; raw OD600 reference: median of DMSO wells 0.241, cell-free background 0.041
# Experimental: (§1)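 TESEC Mtb Alr E. coli, or the Alr+ wild-type control, in 384-well plates with Prestwick library compounds at 0.1 mM and 1% DMSO, across arabinose induction levels of 1E3 to 1E7 nM. Growth is read as OD600 after 10 h at 37 °C in triplicate biological replicates.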
# E. coli TESEC Mtb Alr [2] = conditions: compound 0.1 mM
# Experimental: as §1
# E. coli TESEC Mtb Asd = conditions: compound 0.1 mM
# Experimental: (§2)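 TESEC E. coli strains in which the native enzyme is deleted and replaced by arabinose-inducible Mtb Asd, DapB, CysH or TrpD, each grown in its selective medium. Strains were screened against the Prestwick library at 0.1 mM and 1% DMSO in 384-well format at low and high arabinose induction. Growth is read as OD600 after 10 h in triplicate.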
# [3] = tested on: E. coli TESEC Alr+ wild-type control; conditions: compound 0.1 mM; raw OD600 reference: median of DMSO wells 0.49, cell-free background 0.052
# Experimental: (§3)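 TESEC Mtb Alr E. coli (ΔaraC ΔtolC ΔentC Δalr ΔdadX, arabinose-inducible Mtb Alr) or the Alr+ wild-type control strain, grown in defined M9-fructose medium without D-alanine in 96-well plates with Prestwick library compounds at 0.1 mM and 1% DMSO. Low Alr induction is 0.1 µM arabinose and high induction is 10 mM arabinose.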
# E. coli TESEC Mtb Alr [4] = conditions: compound 0.1 mM; remark: listed apart in the source
# Experimental: as §3
# E. coli TESEC Mtb DapB = conditions: compound 0.1 mM
# Experimental: as §2
# [5] = arabinose 1000 nM, raw OD600 reference: median of DMSO wells 0.294, cell-free background 0.041
# [6] = arabinose 10000 nM, raw OD600 reference: median of DMSO wells 0.264, cell-free background 0.041
# [7] = arabinose 100000 nM, raw OD600 reference: median of DMSO wells 0.201, cell-free background 0.041
# [8] = arabinose 1000000 nM, raw OD600 reference: median of DMSO wells 0.193, cell-free background 0.041
# [9] = arabinose 10000000 nM, raw OD600 reference: median of DMSO wells 0.146, cell-free background 0.041
# [10] = arabinose induction (level): High, raw OD600 reference: median of DMSO wells 0.331, cell-free background 0.041
# [11] = arabinose induction (level): Low, raw OD600 reference: median of DMSO wells 0.417, cell-free background 0.041
# [12] = arabinose 100 nM, raw OD600 reference: median of DMSO wells 0.413, cell-free background 0.052
# [13] = arabinose 10000000 nM, raw OD600 reference: median of DMSO wells […], cell-free background 0.052
# [14] = arabinose induction (level): High, raw OD600 reference: median of DMSO wells […], cell-free background 0.041
# [15] = arabinose induction (level): Low, raw OD600 reference: median of DMSO wells 0.227, cell-free background 0.041
SMILES,growth [1],growth (E. coli TESEC Mtb Alr [2]; [5]),growth (E. coli TESEC Mtb Alr [2]; [6]),growth (E. coli TESEC Mtb Alr [2]; [7]),growth (E. coli TESEC Mtb Alr [2]; [8]),growth (E. coli TESEC Mtb Alr [2]; [9]),growth (E. coli TESEC Mtb Asd; [10]),growth (E. coli TESEC Mtb Asd; [11]),growth [3],growth (E. coli TESEC Mtb Alr [4]; [12]),growth (E. coli TESEC Mtb Alr [4]; [13]),growth (E. coli TESEC Mtb DapB; [14]),growth (E. coli TESEC Mtb DapB; [15])
C[N+]1(C)CCC(=C(c2ccccc2)c2ccccc2)CC1 [Diphemanil methylsulfate],0.206 ± 0.0076,0.289 ± 0.01,0.255 ± 0.01,0.197 ± 0.013,0.16 ± 0.014,0.153 ± 0.0035,0.203 ± 0.027,0.352 ± 0.065,0.4312 ± 0.0036,0.4115 ± 0.0028,0.36 ± 0.015,–,–
CC1(C)S[C@@H]2[C@H](NC(=O)[C@H](N)c3ccc(O)cc3)C(=O)N2[C@H]1C(=O)O [Amoxicillin],0.242 ± 0.006,0.297 ± 0.0057,0.251 ± 0.0052,0.211 ± 0.033,0.186 ± 0.0034,0.14 ± 0.0024,0.358 ± 0.097,0.321 ± 0.037,0.572 ± 0.07,0.422 ± 0.011,0.378 ± 0.0083,–,–
Nc1ncn(C2OC(CO)C(O)C2O)c(=O)n1 (configuration not stated) [Azacytidine-5],0.093 ± 0.0029,0.106 ± 0.0065,0.0449 ± 0.0005,0.113 ± 0.0011,0.0465 ± 0.00069,0.0822 ± 0.0002,0.125 ± 0.0088,0.192 ± 0.065,–,0.385 ± 0.022,0.066 ± 0.0049,0.199 ± 0.03,0.193 ± 0.027
Cc1ccc(Cl)c(Nc2ccccc2C(=O)O)c1Cl [Meclofenamic acid sodium salt monohydrate],0.0491 ± 0.00067,0.0555 ± 0.0013,0.0424 ± 0.00044,0.0566 ± 0.00087,0.04353 ± 0.00038,0.0628 ± 0.001,0.0702 ± 0.014,0.0796 ± 0.0032,–,0.0708 ± 0.027,0.0591 ± 0.0032,0.118 ± 0.021,0.123 ± 0.016
NS(=O)(=O)c1cc(C(=O)O)c(NCc2ccco2)cc1Cl [Furosemide],0.244 ± 0.0029,0.303 ± 0.0075,0.2547 ± 0.00051,0.242 ± 0.024,0.18 ± 0.0021,0.148 ± 0.0056,0.353 ± 0.011,0.408 ± 0.054,0.613 ± 0.019,0.406 ± 0.012,0.353 ± 0.014,–,–
CN(C)CCC=C1c2ccccc2C=Cc2ccccc21 [Cyclobenzaprine hydrochloride],0.1703 ± 0.0014,0.204 ± 0.016,0.247 ± 0.011,0.172 ± 0.011,0.0898 ± 0.0029,0.125 ± 0.0031,0.161 ± 0.0091,0.262 ± 0.022,0.5608 ± 0.002,0.401 ± 0.0064,0.231 ± 0.018,–,–
O=P(O)(O)C(Cl)(Cl)P(=O)(O)O [Clodronate],0.248 ± 0.0073,0.308 ± 0.021,0.284 ± 0.005,0.188 ± 0.016,0.193 ± 0.0024,0.14 ± 0.0033,0.336 ± 0.042,0.403 ± 0.025,0.528 ± 0.084,0.411 ± 0.0072,0.303 ± 0.0027,–,–
CCCNC(C)(C)COC(=O)c1ccccc1 [Meprylcaine hydrochloride],0.234 ± 0.0059,0.298 ± 0.0024,0.2777 ± 0.0023,0.211 ± 0.0098,0.215 ± 0.025,0.133 ± 0.0041,0.281 ± 0.061,0.338 ± 0.025,0.6187 ± 0.0042,0.419 ± 0.0049,0.339 ± 0.0092,–,–
Oc1c(Cl)cc(Cl)c2cccnc12 [Chloroxine],0.044 ± 0.00076,0.0429 ± 0.00083,0.0409 ± 0.00069,0.0435 ± 0.00076,0.0415 ± 0.00061,0.0495 ± 0.00057,0.0595 ± 0.0028,0.154 ± 0.05,0.0623 ± 0.0012,0.0554 ± 0.0075,0.0726 ± 0.013,–,–
CCCCCN(C)CCC(O)(P(=O)(O)O)P(=O)(O)O [Ibandronate sodium],0.245 ± 0.0075,0.287 ± 0.01,0.25 ± 0.0058,0.196 ± 0.011,0.182 ± 0.0036,0.131 ± 0.0067,0.364 ± 0.022,0.448 ± 0.015,0.462 ± 0.035,0.422 ± 0.01,0.358 ± 0.014,–,–
OC(Cn1cncn1)(Cn1cncn1)c1ccc(F)cc1F [Fluconazole],0.2384 ± 0.0019,0.29 ± 0.005,0.276 ± 0.0067,0.187 ± 0.029,0.211 ± 0.0083,0.14 ± 0.0056,0.267 ± 0.015,0.283 ± 0.037,0.505 ± 0.049,0.411 ± 0.012,0.357 ± 0.017,–,–
NCC[C@H](O)C(=O)N[C@@H]1C[C@H](N)[C@@H](O[C@H]2O[C@H](CN)[C@@H](O)[C@H](O)[C@H]2O)[C@H](O)[C@H]1O[C@H]1O[C@H](CO)[C@@H](O)[C@H](N)[C@H]1O [Amikacin hydrate],0.04273 ± 0.00012,0.0418 ± 0.00079,0.039 ± 0.0001,0.0425 ± 0.0009,0.03943 ± 0.00021,0.0506 ± 0.00051,0.0495 ± 0.0018,0.0485 ± 0.0012,0.0539 ± 0.00071,0.0563 ± 0.0034,0.0532 ± 0.0009,–,–
CN1CCCC(n2nc(Cc3ccc(Cl)cc3)c3ccccc3c2=O)CC1 (configuration not stated) [Azelastine HCl],0.16 ± 0.0036,0.19 ± 0.011,0.172 ± 0.0055,0.193 ± 0.0073,0.105 ± 0.0015,0.1635 ± 0.00076,0.157 ± 0.025,0.241 ± 0.056,0.472 ± 0.021,0.409 ± 0.0069,0.312 ± 0.019,–,–
Nc1ccc(S(=O)(=O)Nc2cnc3ccccc3n2)cc1 [Sulfaquinoxaline sodium salt],0.221 ± 0.0039,0.266 ± 0.02,0.171 ± 0.004,0.21 ± 0.0087,0.1074 ± 0.00085,0.137 ± 0.0051,0.289 ± 0.073,0.396 ± 0.028,0.47 ± 0.082,0.419 ± 0.0091,0.297 ± 0.0077,–,–
Cc1ncc(C[n+]2csc(CCO)c2C)c(N)n1 [Thiamine hydrochloride],0.246 ± 0.0087,0.295 ± 0.0076,0.251 ± 0.0027,0.174 ± 0.014,0.185 ± 0.0064,0.129 ± 0.0017,0.354 ± 0.062,0.418 ± 0.062,0.451 ± 0.011,0.42 ± 0.0059,0.362 ± 0.02,–,–
O=C1c2cccc3c2[C@H](CCC3)CN1[C@@H]1CN2CCC1CC2 [Palonosetron hydrochloride],0.212 ± 0.017,0.281 ± 0.0041,0.263 ± 0.013,0.177 ± 0.01,0.165 ± 0.0085,0.151 ± 0.0037,0.267 ± 0.049,0.279 ± 0.045,0.601 ± 0.042,0.417 ± 0.011,0.307 ± 0.022,–,–
CCCN(CCC)S(=O)(=O)c1ccc(C(=O)O)cc1 [Probenecid],0.226 ± 0.0059,0.254 ± 0.0078,0.261 ± 0.011,0.221 ± 0.047,0.153 ± 0.0022,0.159 ± 0.0038,0.346 ± 0.12,0.371 ± 0.07,0.49 ± 0.048,0.4 ± 0.016,0.267 ± 0.0045,–,–
CC(=O)Oc1ccccc1C(=O)Nc1ncc([N+](=O)[O-])s1 [Nitazoxanide],0.0514 ± 0.01,0.0462 ± 0.0042,0.0417 ± 0.00046,0.0425 ± 0.0013,0.0434 ± 0.0042,0.0448 ± 0.0011,0.0632 ± 0.0045,0.05953 ± 0.00059,0.0524 ± 0.0014,0.157 ± 0.039,0.0545 ± 0.0013,–,–
CC(C(O)c1ccc(O)cc1)N1CCC(Cc2ccccc2)CC1 (configuration not stated) [Ifenprodil tartrate],0.195 ± 0.018,0.251 ± 0.019,0.276 ± 0.0052,0.194 ± 0.0092,0.143 ± 0.0037,0.172 ± 0.0094,0.313 ± 0.065,0.427 ± 0.028,0.453 ± 0.037,0.409 ± 0.011,0.312 ± 0.0043,–,–
CC1=C(/C=C/C(C)=C/C=C/C(C)=C\C(=O)O)C(C)(C)CCC1 [Isotretinoin],0.245 ± 0.0032,0.274 ± 0.016,0.24 ± 0.0073,0.218 ± 0.012,0.11 ± 0.0034,0.15 ± 0.004,0.328 ± 0.098,0.365 ± 0.073,0.425 ± 0.028,0.438 ± 0.0094,0.251 ± 0.014,–,–
